Screens: PubChem BioAssay, National Center for Advancing Translational Sciences (NCATS)
TDP1 cell CPT: qHTS for Inhibitors of human tyrosyl-DNA phosphodiesterase 1 (TDP1): qHTS in cells in presence of CPT. chicken DT40 Tdp1-/-;hTDP1 cells + 20 nM CPT, ATP luminescence, 48 h. 420,000 tested, 12% active. Potency, µM (top dose mostly 46.2 µM), without a hit: top-dose activity change, negative = growth inhibition, usual class: inhibitors. AID 686979, 2013; further: potency means the concentration at half of the fitted maximal effect; nearly all actives have a fitted effect of over 55% in size
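Cell growth measured by CellTiter-Glo luminescence after a minimum 48 h, 37 C compound exposure with 20 nM CPT in Tdp1-knockout DT40 cells stably expressing hTDP1, seeded 400/well; qHTS titration format.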
ELG1 DNA repair: qHTS screen for small molecules that inhibit ELG1-dependent DNA repair in human embryonic kidney (HEK293T) cells expressing luciferase-tagged ELG1; HEK293T ELG1-luciferase reporter, luminescence, 16 h; DNA damage induced by 5-fluorouridine; Potency, µM (titrated, usually from 46.1 µM), for inactives: top-dose activity change, negative = inhibition, hits mostly inhibitors; 330,000 tested, 2.3% active; further: potency means the concentration at half of the fitted maximal effect; nearly all actives have a fitted effect of over 55% in size
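Cells (2,000 per well) received 5-fluorouridine plus test compound or DMSO and were incubated 16 hr at 37 °C, 5% CO2. Luciferase activity was read by luminescence 30 min after ONE-Glo addition; signal suppression marked inhibition of damage-induced ELG1 function.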
Gal4-VP16 FLuc: VP16 counterscreen qHTS for inhibitors of ROR gamma transcriptional activity; AID 2546, 2010; Drosophila S2 Gal4-VP16 UAS-luciferase, luminescence, 20 h; 310,000 tested, 3.5% active; Potency, µM (top dose mostly 53.6 µM), for the others: at the highest dose activity, negative = inhibition, hits mostly inhibitors;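 further: Gal4-VP16 expression switched on by copper sulfate through the metallothionein promoter; potency means the concentration at half of the fitted maximal effect; nearly all actives have a fitted effect of over 50% in size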
DT40 TDP1 no CPT: qHTS for Inhibitors of human tyrosyl-DNA phosphodiesterase 1 (TDP1): qHTS in cells in absence of CPT; DT40 Tdp1-/- hTDP1 cells, no CPT, ATP luminescence, 48 h; Potency, µM (series often up to 46.2 µM), inactives show at the highest dose activity change, negative = growth inhibition, hits mostly inhibitors; 420,000 tested, 15% active; AID 686978, 2013; further: potency means the concentration at half of the fitted maximal effect; nearly all actives have a fitted effect of over 55% in size
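Growth kinetics read by CellTiter-Glo luminescence after ≥48 hr at 37 °C. Cells: DT40 Tdp1-/- stably carrying human TDP1, 400 per well, compound exposure in the absence of CPT (DMSO vehicle).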
IL1B secr inh: qHTS for Inhibitors of Inflammasome Signaling: IL-1-beta AlphaLISA Primary Screen | THP-1 LPS/ATP IL-1B secretion, AlphaLISA, 16 h; active compounds read low | activity change, % at 57.5 µM | 360,000 tested, 4.7% active; in the data active means activity change below about -50%; inconclusive means mostly about -30% to -49%
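THP-1 cells pretreated 1 hr with compounds (up to 57.5 uM final), then stimulated with LPS (250 ng/mL final) plus ATP (1.25 mM final); secreted IL-1B measured by AlphaLISA after 16 hr, decreased signal indicating inhibition.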
RORgamma inh: qHTS for inhibitors of ROR gamma transcriptional activity; AID 2551, 2010; Drosophila S2 Gal4-RORgamma UAS-luciferase reporter, 20 h; Nuclear receptor ROR-gamma (Mus musculus), P51450; 310,000 tested, 5.4% active; Potency, µM (highest dose often 53.6 µM), for inactives: at the highest dose activity change, negative = inhibition, hits mostly inhibitors; further: potency means the concentration at half of the fitted maximal effect; nearly all actives have a fitted effect of over 60% in size
Target sequence (P51450 whole entry, looked up, the tested form may be a part): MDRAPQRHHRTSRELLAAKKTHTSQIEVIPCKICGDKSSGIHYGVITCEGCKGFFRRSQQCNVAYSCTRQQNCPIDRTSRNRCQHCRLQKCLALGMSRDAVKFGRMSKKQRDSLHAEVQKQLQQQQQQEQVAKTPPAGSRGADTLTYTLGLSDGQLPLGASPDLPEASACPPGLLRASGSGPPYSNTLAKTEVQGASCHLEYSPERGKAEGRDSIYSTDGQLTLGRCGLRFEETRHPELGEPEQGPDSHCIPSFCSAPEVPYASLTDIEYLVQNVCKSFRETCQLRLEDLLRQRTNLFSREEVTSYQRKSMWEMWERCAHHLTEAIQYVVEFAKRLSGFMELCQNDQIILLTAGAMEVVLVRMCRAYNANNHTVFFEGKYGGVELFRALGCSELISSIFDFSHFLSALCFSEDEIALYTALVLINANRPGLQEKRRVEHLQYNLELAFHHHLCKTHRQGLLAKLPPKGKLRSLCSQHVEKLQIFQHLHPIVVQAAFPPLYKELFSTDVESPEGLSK
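Stable Schneider cell line, Gal4 DNA-binding domain fused to ROR gamma, UAS-luciferase. Cmpd 1 hr RT → CuSO4 700 uM final → 20 hr RT → luciferase reagent 10 min → luminescence.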
An asterisk follows results filed as active; [ ] = another dose, or the depositor's remark. A selection: hits, their analogues and other compounds. The true share with any hit is near 21%. Unless noted, the call rests on the fitted dose curve; in most records, active means well fitted curve in the direction sought with a large enough effect; inconclusive means small, poorly fitted or top-dose-only effect, or another doubt; inactive means no such curve, though single readings can be large; an effect the other way counts as inactive or inconclusive. On the % scale 0 is the no-effect control and ±100 the full control effect.

`COc1ccc(S(=O)(=O)NCCc2cn3ccsc3n2)cc1` gave TDP1 cell CPT 4% and DT40 TDP1 no CPT -4%.
CCC(C(=O)NCCC1=CCCCC1)n1nc(C)c2c(C)n(-c3ccccc3)nc2c1=O (stereo unspecified) was read as TDP1 cell CPT inconclusive, ELG1 DNA repair -4%, Gal4-VP16 FLuc -9%, DT40 TDP1 no CPT 26µM*, IL1B secr inh 0 and RORgamma inh 4.5µM*.
For Cc1onc(-c2ccccc2)c1C(=O)N/N=C/c1cc(Br)c(O)c(Br)c1 the results were TDP1 cell CPT inconclusive, ELG1 DNA repair -3%, DT40 TDP1 no CPT inconclusive and IL1B secr inh 12.
CC1=C(C(=O)OCc2ccccc2)C(c2cccc3ccccc23)NC(=O)N1CCCC(=O)O (stereo unspecified) was read as TDP1 cell CPT -15%, ELG1 DNA repair 12%, DT40 TDP1 no CPT -24% and IL1B secr inh 46.
`CCCc1nc2c(C)cc(Br)cn2c1Cc1ccccc1` gave TDP1 cell CPT inconclusive, DT40 TDP1 no CPT inconclusive and IL1B secr inh 74.
Screening O=c1c2ccccc2oc2ccc(C#CC3(O)CCCCC3)cc12 returned TDP1 cell CPT inconclusive, DT40 TDP1 no CPT inconclusive and IL1B secr inh 0.
CCOC(=O)c1ccccc1NC(=O)c1c(C)oc2ncnc(N3CCOCC3)c12 was read as TDP1 cell CPT inconclusive and DT40 TDP1 no CPT 21µM*.
Screening COc1ccc(CCn2c(=O)c3cccnc3n(CC(=O)Nc3c(C)cc(C)cc3C)c2=O)cc1OC returned TDP1 cell CPT -19% and DT40 TDP1 no CPT inconclusive.
For CC(O)(c1ccccc1)C(C(c1ccccc1)N1CCOCC1)N1CCOCC1 (stereo unspecified) the results were TDP1 cell CPT 5%, DT40 TDP1 no CPT -14% and IL1B secr inh 2.
`Cc1cc(Br)cn2c(Cc3ccsc3)c(C(C)(C)C)nc12` gave TDP1 cell CPT inconclusive, DT40 TDP1 no CPT 26µM* and IL1B secr inh 12.
Screening COc1ccc(CCNC(=O)c2ccc3c(Cl)c4c(nc3c2)CCCC4)c(OC)c1 returned TDP1 cell CPT 16µM* and DT40 TDP1 no CPT 18µM*.
For O=C(Nc1ccccc1N1CCOCC1)c1cc(=O)[nH]c2ccccc12 the results were TDP1 cell CPT inconclusive, ELG1 DNA repair -1%, DT40 TDP1 no CPT 16µM* and IL1B secr inh 6.
For Cc1nc2cc3c(=O)n(C)cnc3cc2n1Cc1ccccc1 the results were TDP1 cell CPT -15%, DT40 TDP1 no CPT 16µM* and IL1B secr inh 0.
CS(=O)(=O)N(CC(=O)N1CCN(C(c2ccccc2)c2ccccc2)CC1)C1CCCCC1 was read as TDP1 cell CPT -16%, ELG1 DNA repair inconclusive, Gal4-VP16 FLuc -1%, DT40 TDP1 no CPT -10%, IL1B secr inh -15 and RORgamma inh 13µM*.
`COc1ccc(O)c(CN2CCC3(CCC(CNC(=O)c4ccccc4)O3)CC2)c1` (stereo unspecified) gave TDP1 cell CPT 3% and DT40 TDP1 no CPT inconclusive.
Screening CC(=O)Nc1ccc(S(=O)(=O)N(C)CC(=O)OCC(=O)NCc2ccco2)cc1 returned TDP1 cell CPT -11%, ELG1 DNA repair 6%, DT40 TDP1 no CPT 18% and IL1B secr inh 4.
For COc1cccc(NC(=O)c2sc3ncn(CC(=O)N4CCN(c5ccccn5)CC4)c(=O)c3c2C)c1 the results were TDP1 cell CPT 18µM*, ELG1 DNA repair -15%, Gal4-VP16 FLuc -4%, DT40 TDP1 no CPT inconclusive, IL1B secr inh -8 and RORgamma inh 45%.
For O=C(CS(=O)(=O)c1ccccc1)Nc1ncc([N+](=O)[O-])s1 the results were TDP1 cell CPT -3%, ELG1 DNA repair -2%, Gal4-VP16 FLuc 3%, DT40 TDP1 no CPT -9%, IL1B secr inh 24 and RORgamma inh -3%.
CCN1CCC(NC(=O)Nc2cccc(C(F)(F)F)c2)CC1 was read as TDP1 cell CPT -2%, ELG1 DNA repair 6%, Gal4-VP16 FLuc -1%, DT40 TDP1 no CPT -1%, IL1B secr inh -15 and RORgamma inh 15%.
For C[C@@H]1CCCCO[C@H](CN(C)C(=O)Nc2ccc3c(c2)OCO3)[C@H](C)CN([C@@H](C)CO)C(=O)c2cc(NS(=O)(=O)c3ccc(Cl)cc3)ccc2O1 the results were TDP1 cell CPT 16µM*, DT40 TDP1 no CPT 16µM* and IL1B secr inh -11.
Cc1ccccc1-c1cncnc1NC1CCNCC1 was read as TDP1 cell CPT -3%, Gal4-VP16 FLuc 6%, DT40 TDP1 no CPT -5% and RORgamma inh 0%.
For CC(=O)N1CCc2cc(S(=O)(=O)N3c4ccccc4CC3C)ccc21 (stereo unspecified) the results were TDP1 cell CPT 12µM*, ELG1 DNA repair -11%, Gal4-VP16 FLuc -14%, DT40 TDP1 no CPT 13µM*, IL1B secr inh 0 and RORgamma inh 1%.
For NCCSc1c(-c2ccc(Cl)cc2)[nH]c2ccccc12 the results were TDP1 cell CPT inconclusive, ELG1 DNA repair 3%, Gal4-VP16 FLuc -1%, DT40 TDP1 no CPT inconclusive, IL1B secr inh -65* and RORgamma inh 7%.
`Cc1cc(C)c2c(N)c3ccccc3nc2n1` gave TDP1 cell CPT inconclusive, ELG1 DNA repair 0%, Gal4-VP16 FLuc -21%, DT40 TDP1 no CPT 23µM*, IL1B secr inh -89* and RORgamma inh -20%.
For O=C(NCC(c1ccco1)N1CCN(c2ccccc2)CC1)C(=O)NC1CCCCC1 (stereo unspecified) the results were TDP1 cell CPT -29%, ELG1 DNA repair -20%, DT40 TDP1 no CPT -28% and IL1B secr inh 6.
`Cc1ccc(C(=O)Nc2cccc(NC(=O)c3ccc(C)cc3)n2)cc1` gave TDP1 cell CPT -11%, DT40 TDP1 no CPT inconclusive and IL1B secr inh 21.
Screening COc1ccccc1/C=C(/C(=O)OCC(=O)Nc1ccccc1C(C)C)c1ccccc1 returned TDP1 cell CPT inconclusive, ELG1 DNA repair -12%, Gal4-VP16 FLuc 1%, DT40 TDP1 no CPT 21µM*, IL1B secr inh -11 and RORgamma inh -12%.
For COc1ccc(C(=O)COC(=O)C2COc3ccccc3O2)cc1F (stereo unspecified) the results were TDP1 cell CPT 18%, ELG1 DNA repair 2%, DT40 TDP1 no CPT 0% and IL1B secr inh 24.
